6 compounds from ChEMBL document CHEMBL1961873, “Compounds: GSK PKIS; Assays: Nanosyn kinase panel” (2012) can be followed below.

The target in experiment [1] is T1, Aurora kinase A (Homo sapiens) (UniProt O14965).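 Also: values are mean percent inhibition.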
T1 sequence (whole entry): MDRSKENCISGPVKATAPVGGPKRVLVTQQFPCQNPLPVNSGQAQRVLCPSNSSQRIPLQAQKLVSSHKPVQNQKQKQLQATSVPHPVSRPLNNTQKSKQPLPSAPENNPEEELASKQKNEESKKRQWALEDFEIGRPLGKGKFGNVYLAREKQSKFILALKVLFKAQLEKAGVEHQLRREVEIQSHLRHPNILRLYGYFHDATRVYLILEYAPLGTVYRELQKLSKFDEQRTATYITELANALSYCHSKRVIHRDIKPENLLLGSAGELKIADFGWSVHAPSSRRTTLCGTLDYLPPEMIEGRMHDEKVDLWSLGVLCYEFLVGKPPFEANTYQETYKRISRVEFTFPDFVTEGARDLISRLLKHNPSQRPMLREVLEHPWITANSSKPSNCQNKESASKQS
Conditions: at 1 µM.

In experiment [2] the target is Aurora kinase B (Homo sapiens) (UniProt Q96GD4). Conditions: at 0.1 µM.
Aurora kinase B (Homo sapiens), sequence (Q96GD4 whole entry): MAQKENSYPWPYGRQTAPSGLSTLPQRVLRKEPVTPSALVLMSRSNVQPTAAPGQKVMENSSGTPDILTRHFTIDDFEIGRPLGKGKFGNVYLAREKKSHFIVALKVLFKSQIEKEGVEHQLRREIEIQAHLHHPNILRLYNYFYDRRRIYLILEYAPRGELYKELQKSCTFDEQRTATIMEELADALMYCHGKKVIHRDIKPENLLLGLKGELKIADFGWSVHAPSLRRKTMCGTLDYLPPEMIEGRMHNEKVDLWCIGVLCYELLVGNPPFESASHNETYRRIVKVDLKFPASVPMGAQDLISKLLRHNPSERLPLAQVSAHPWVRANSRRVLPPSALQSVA
For experiment [3] the target is unchanged. The settings on record: at 1 µM.
Experiment [4] addresses T2, Aurora kinase C (Homo sapiens) (UniProt Q9UQB9).
T2 sequence (whole entry): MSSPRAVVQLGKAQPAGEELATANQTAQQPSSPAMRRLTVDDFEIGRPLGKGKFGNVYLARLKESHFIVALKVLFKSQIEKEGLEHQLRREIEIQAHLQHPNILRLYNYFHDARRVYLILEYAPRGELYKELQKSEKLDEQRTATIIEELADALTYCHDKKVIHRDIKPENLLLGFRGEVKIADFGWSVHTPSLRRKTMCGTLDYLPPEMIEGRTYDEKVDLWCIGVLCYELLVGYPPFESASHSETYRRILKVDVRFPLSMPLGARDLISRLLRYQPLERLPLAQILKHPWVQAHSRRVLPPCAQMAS
Conditions: at 0.1 µM.

The target of experiment [5] is T2, Aurora kinase C (Homo sapiens). Conditions: at 1 µM.
Experiment [6] addresses Serine/threonine-protein kinase 10 (Homo sapiens) (UniProt O94804). Conditions: at 0.1 µM.
For experiment [7] the target is unchanged. The settings on record: at 1 µM.
Experiment [8] addresses T3, Mitogen-activated protein kinase kinase kinase kinase 2 (Homo sapiens) (UniProt Q12851).
T3 sequence (whole entry): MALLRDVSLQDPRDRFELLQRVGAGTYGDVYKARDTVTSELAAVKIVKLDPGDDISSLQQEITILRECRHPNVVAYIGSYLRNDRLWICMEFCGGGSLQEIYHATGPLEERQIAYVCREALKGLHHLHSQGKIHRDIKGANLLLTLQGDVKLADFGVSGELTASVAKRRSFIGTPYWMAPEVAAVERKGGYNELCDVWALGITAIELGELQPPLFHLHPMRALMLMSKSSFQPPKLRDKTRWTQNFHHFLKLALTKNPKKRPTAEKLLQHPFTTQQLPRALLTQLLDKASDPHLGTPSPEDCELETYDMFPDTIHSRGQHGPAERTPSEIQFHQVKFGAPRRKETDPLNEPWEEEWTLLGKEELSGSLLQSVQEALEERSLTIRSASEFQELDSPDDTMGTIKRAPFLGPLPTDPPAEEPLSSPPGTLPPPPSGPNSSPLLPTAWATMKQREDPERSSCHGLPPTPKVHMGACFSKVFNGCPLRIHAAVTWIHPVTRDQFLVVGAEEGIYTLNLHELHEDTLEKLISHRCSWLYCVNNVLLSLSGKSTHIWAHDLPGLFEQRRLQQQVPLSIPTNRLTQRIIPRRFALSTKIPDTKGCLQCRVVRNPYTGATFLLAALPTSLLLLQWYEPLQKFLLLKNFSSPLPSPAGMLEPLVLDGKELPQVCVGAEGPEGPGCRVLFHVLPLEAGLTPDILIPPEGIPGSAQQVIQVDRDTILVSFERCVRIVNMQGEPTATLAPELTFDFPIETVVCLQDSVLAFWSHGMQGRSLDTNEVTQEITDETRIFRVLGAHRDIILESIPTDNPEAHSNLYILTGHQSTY
The settings on record: at 0.1 µM.

The target in experiment [9] is T3, Mitogen-activated protein kinase kinase kinase kinase 2 (Homo sapiens). Conditions: at 1 µM.
Experiment [10] deals with Mitogen-activated protein kinase kinase kinase kinase 4 (Homo sapiens) (UniProt O95819). Conditions: at 0.1 µM.
Mitogen-activated protein kinase kinase kinase kinase 4 (Homo sapiens), sequence (O95819 2-1239 limits assumed): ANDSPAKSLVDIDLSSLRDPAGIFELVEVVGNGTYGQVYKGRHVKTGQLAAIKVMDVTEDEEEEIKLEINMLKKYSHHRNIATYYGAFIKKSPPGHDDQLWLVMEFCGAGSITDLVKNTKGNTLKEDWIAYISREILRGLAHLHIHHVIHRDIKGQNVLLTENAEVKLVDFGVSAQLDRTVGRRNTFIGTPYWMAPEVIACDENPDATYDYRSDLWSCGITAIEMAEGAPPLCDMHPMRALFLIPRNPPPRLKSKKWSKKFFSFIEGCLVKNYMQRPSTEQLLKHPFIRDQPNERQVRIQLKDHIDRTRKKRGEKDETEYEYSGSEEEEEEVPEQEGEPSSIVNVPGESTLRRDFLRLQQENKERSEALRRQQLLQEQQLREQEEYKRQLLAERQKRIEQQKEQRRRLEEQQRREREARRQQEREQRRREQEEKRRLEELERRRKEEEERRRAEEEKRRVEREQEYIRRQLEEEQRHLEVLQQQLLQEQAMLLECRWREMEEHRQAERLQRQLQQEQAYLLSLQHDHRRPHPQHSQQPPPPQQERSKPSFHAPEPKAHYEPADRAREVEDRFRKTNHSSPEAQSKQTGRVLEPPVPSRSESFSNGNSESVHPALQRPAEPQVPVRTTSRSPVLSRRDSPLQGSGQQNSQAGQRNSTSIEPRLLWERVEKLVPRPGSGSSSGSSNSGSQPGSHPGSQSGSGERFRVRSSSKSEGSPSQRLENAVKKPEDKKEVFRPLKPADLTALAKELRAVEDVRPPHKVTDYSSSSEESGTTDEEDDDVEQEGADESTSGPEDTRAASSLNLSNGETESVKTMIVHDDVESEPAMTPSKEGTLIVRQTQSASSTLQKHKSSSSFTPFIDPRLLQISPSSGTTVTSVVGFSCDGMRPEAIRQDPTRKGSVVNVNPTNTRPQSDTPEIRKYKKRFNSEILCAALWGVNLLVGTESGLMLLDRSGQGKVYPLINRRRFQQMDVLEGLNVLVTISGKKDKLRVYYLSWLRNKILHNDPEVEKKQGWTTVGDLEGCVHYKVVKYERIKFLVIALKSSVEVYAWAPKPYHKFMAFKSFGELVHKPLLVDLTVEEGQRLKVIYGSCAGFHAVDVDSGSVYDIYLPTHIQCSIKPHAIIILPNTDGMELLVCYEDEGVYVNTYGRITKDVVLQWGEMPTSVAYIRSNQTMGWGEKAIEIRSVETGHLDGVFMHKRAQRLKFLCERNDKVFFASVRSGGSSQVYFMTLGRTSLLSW
For experiment [11] the target is unchanged. The settings on record: at 1 µM.
Experiment [12] concerns the target Dual specificity mitogen-activated protein kinase kinase 1 (Homo sapiens) (UniProt Q02750). Conditions: at 0.1 µM.
For experiment [13] the target is unchanged. The settings on record: at 1 µM.
Experiment [14] concerns the target Misshapen-like kinase 1 (Homo sapiens) (UniProt Q8N4C8). Conditions: at 0.1 µM.
Experiment [15] has the same target. Conditions: at 1 µM.
In experiment [16] the target is T4, Serine/threonine-protein kinase 4 (Homo sapiens) (UniProt Q13043).
T4 sequence (whole entry): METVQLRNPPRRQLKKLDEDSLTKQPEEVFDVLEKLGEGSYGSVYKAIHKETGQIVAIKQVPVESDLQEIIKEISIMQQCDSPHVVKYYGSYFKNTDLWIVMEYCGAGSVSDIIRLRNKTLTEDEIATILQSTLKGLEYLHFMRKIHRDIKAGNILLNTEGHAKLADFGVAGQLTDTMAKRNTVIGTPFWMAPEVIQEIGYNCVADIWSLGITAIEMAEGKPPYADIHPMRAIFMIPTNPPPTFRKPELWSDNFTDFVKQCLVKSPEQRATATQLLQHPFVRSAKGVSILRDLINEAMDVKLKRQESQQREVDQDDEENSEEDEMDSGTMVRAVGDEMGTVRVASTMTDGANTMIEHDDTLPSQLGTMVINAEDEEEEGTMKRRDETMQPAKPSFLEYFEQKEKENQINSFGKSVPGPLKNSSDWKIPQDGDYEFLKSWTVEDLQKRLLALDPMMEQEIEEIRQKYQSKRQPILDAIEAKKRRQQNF
The settings on record: at 0.1 µM.

For experiment [17], the target named is T4, Serine/threonine-protein kinase 4 (Homo sapiens). Conditions: at 1 µM.
Experiment [18] concerns the target T5, Serine/threonine-protein kinase 3 (Homo sapiens) (UniProt Q13188).
T5 sequence (whole entry): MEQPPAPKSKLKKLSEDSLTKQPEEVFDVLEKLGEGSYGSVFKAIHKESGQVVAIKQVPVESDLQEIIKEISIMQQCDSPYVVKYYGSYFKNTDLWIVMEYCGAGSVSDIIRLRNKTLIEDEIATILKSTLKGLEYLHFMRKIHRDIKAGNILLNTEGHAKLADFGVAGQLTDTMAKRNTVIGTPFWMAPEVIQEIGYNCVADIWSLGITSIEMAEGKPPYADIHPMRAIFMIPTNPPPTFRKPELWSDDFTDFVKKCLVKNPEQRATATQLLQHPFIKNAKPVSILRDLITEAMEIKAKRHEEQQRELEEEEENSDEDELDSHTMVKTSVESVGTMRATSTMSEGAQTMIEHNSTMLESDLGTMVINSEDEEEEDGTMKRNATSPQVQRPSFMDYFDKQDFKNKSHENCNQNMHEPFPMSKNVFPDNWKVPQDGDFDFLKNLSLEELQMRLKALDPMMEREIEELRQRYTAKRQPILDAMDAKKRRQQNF
The settings on record: at 0.1 µM.

Experiment [19] concerns the target T5, Serine/threonine-protein kinase 3 (Homo sapiens). Conditions: at 1 µM.
Experiment [20] has as its target Serine/threonine-protein kinase 26 (Homo sapiens) (UniProt Q9P289). Conditions: at 0.1 µM.

Serine/threonine-protein kinase 10 (Homo sapiens), sequence (O94804 whole entry, looked up): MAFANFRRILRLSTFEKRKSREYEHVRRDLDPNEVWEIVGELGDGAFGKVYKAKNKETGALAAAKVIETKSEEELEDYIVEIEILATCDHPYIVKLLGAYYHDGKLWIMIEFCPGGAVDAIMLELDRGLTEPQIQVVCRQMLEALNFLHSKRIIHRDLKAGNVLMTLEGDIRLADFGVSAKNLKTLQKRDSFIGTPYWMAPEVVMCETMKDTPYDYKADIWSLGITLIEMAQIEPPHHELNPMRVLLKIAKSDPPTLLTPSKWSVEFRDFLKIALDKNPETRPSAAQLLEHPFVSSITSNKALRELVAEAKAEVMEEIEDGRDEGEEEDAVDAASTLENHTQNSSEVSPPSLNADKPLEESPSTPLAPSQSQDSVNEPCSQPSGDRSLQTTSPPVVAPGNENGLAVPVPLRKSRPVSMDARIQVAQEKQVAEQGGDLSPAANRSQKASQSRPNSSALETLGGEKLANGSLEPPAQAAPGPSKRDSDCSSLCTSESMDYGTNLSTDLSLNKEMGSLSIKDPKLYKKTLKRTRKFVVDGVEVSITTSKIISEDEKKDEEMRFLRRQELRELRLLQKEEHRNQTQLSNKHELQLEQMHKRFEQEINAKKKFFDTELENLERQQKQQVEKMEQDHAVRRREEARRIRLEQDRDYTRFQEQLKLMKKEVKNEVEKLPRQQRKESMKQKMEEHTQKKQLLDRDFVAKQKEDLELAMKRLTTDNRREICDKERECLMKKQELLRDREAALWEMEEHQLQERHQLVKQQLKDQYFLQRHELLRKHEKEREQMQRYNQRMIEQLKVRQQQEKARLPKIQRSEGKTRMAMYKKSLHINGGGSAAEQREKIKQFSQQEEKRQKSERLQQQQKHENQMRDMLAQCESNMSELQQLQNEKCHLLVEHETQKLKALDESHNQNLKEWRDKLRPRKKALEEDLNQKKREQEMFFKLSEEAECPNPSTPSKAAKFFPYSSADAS
Serine/threonine-protein kinase 26 (Homo sapiens), sequence (Q9P289 2-416 limits assumed): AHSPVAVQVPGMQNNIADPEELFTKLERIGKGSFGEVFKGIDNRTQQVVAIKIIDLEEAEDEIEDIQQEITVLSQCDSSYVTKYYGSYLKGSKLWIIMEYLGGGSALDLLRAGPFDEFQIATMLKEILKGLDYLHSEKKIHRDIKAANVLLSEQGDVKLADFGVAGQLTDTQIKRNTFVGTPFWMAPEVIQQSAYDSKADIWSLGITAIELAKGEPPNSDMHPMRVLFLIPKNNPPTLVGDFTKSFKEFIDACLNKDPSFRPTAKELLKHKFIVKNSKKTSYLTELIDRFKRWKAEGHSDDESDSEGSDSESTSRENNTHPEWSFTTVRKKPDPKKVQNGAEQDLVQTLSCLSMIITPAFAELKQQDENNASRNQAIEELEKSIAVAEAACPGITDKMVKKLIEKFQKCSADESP
Misshapen-like kinase 1 (Homo sapiens), sequence (Q8N4C8 whole entry, looked up): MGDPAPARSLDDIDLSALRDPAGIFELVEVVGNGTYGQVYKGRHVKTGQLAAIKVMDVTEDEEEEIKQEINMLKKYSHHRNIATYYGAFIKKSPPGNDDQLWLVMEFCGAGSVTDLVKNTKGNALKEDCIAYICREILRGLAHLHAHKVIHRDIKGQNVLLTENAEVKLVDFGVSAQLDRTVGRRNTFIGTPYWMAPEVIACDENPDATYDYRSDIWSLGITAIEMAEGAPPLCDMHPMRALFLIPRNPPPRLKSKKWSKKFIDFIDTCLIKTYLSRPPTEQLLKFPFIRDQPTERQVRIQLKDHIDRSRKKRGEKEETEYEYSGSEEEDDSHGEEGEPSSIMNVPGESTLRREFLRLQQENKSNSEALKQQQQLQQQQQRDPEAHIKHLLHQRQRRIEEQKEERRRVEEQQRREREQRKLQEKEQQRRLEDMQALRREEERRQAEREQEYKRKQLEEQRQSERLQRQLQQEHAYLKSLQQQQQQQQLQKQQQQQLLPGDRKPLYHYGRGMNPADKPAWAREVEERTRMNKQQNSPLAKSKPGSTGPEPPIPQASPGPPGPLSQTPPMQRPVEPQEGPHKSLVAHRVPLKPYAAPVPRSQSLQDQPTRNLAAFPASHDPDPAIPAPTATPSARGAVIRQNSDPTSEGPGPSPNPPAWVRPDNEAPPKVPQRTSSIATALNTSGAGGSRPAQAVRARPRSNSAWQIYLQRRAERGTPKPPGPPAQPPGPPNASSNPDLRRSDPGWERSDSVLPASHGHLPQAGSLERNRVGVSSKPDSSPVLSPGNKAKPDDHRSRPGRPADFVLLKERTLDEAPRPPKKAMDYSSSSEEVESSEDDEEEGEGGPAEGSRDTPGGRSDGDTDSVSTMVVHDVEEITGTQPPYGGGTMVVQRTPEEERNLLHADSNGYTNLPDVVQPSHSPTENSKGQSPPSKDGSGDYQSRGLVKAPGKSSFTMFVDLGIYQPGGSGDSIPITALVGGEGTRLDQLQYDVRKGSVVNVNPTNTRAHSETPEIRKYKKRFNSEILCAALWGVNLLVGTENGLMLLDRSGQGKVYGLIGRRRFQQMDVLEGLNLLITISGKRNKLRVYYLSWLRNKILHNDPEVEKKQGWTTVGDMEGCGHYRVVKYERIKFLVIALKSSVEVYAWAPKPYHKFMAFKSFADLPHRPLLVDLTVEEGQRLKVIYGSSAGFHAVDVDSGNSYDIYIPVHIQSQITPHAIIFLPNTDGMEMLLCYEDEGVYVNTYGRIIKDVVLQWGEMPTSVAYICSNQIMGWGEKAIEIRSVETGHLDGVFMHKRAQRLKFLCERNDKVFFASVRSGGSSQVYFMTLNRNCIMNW
Dual specificity mitogen-activated protein kinase kinase 1 (Homo sapiens), sequence (Q02750 whole entry): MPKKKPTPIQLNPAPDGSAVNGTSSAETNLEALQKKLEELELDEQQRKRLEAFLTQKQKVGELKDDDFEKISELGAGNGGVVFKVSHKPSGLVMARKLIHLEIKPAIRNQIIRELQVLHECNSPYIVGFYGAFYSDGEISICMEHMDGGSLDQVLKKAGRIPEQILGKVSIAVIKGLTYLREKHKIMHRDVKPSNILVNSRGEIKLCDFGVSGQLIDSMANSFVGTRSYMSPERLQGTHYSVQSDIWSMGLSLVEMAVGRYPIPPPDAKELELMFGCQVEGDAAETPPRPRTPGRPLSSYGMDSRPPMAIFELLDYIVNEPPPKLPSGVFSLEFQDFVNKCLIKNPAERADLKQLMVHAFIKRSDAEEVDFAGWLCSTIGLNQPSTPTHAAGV

Consider `COc1ccc(COc2ccc(Cc3cnc(N)nc3N)cc2OC)cc1`, for which the inhibition came out at 2.3% in experiment [1]; 3.53% in experiment [2]; 4.95% in [3]; 2.97% in experiment [4]; 16.2% in experiment [5]; 5.28% in [6]. For the same compound, the inhibition in experiment [7] was 7.31%; in experiment [8] it was 3.72%; in experiment [9], 3.99%; in experiment [10], 0.34%; in [11], 6.03%; in experiment [12], 1.66%. The inhibition in [13] came out at 0.97%; in [14], 0.71%; in experiment [15], 4.81%; in [16], 4.51%; in experiment [17], 4.23%; in experiment [18], 3.88%. The inhibition in experiment [19] was determined as 3.04%; in [20], 3.22%.

As to `CN1CCC(C(=O)Nc2n[nH]c3nnc(-c4ccccc4)cc23)CC1`, the inhibition in experiment [1] was 8.78%; in [2], 3.81%; in experiment [3], 9.47%; in experiment [4], 4.39%; in experiment [5] it was -2.07%; in experiment [6], 8.49%. Moreover, the inhibition was 9.99% in [7]; 0.73% in experiment [8]; 3.35% in [9]; 6.6% in experiment [10]; 14.1% in [11]; 6.89% in experiment [12]. Moreover, the inhibition came to 5.56% in experiment [13]; 6.64% in experiment [14]; 14.6% in experiment [15]; 4.72% in experiment [16]; 13% in experiment [17]; 5.88% in experiment [18]. Moreover, the inhibition in experiment [19] is 9.3%; in experiment [20] it was -0.64%.

On to `COc1cc2ncn(-c3cc(O[C@@H](C)c4ccccc4Cl)c(C(N)=O)s3)c2cc1OC`, for which the inhibition in [1] turned out to be 18.1%; in experiment [2], 8.64%; in experiment [3], 38.8%; in experiment [4], 8%; in experiment [5], 49.3%; in experiment [6], 54%. Besides, the inhibition in experiment [7] amounted to 79.5%; in experiment [8] it was 6.14%; in [9], 20.2%; in experiment [10], 5.91%; in experiment [11], 32%; in experiment [12], 4.3%. The inhibition is 3.99% in [13]; 9.25% in [14]; 28.5% in experiment [15]; 8.63% in experiment [16]; 40.3% in [17]; 11.8% in experiment [18]. Besides, the inhibition in [19] was 34.8%; in [20] it was -3.61%.

Turning to `CC1=C(C(=O)Nc2ccc3[nH]ncc3c2)C(c2ccc3ccccc3c2)CC(=O)N1` (stereo not given), the inhibition came out at 70.6% in [1]; 4.02% in experiment [2]; 22% in experiment [3]; 3.09% in [4]; 32.8% in experiment [5]; 2.65% in [6]. Besides, the inhibition turned out to be 2.84% in [7]; 1.47% in [8]; 3.14% in experiment [9]; 2.51% in [10]; 3.73% in experiment [11]; 8.09% in experiment [12]. Moreover, the inhibition in experiment [13] was determined as 44.4%; in experiment [14], 4.56%; in [15] it was 3.98%; in [16] it was 3.56%; in experiment [17], 12.2%; in [18], 3.29%. Also, the values for the inhibition in experiment [19] and in experiment [20] were 9.79% and -0.11%, respectively.

For the compound `CC(=O)Nc1cccc(C#Cc2cncnc2Nc2ccc(OCc3cccc(F)c3)c(Cl)c2)n1`, the inhibition was 2.65% in experiment [1]; 3.23% in experiment [2]; 1.96% in experiment [3]; 3.46% in experiment [4]; -5.73% in experiment [5]; 4.04% in experiment [6]. For the same compound, the inhibition was 14.4% in experiment [7]; 2.81% in [8]; 2.04% in experiment [9]; -0.3% in experiment [10]; 8.1% in experiment [11]; -0.39% in experiment [12]. For the same compound, the inhibition in experiment [13] is -1.7%; in experiment [14], 0.33%; in experiment [15], 10.7%; in [16], 4%; in [17], 7.41%; in [18] it was 3.99%. Further, the figures for the inhibition in experiment [19] and in experiment [20] were 8.13% and 2.55%, respectively.

In the case of `CNC(=O)c1cncc(/C=C/c2c(Cl)cccc2Cl)c1`, the inhibition is 0.47% in experiment [1]; -2.93% in experiment [2]; 2.43% in [3]; -4.44% in experiment [4]; 0.68% in [5]; 6.82% in [6]. Further, the inhibition is 10.6% in [7]; 1.03% in experiment [8]; 2.47% in [9]; 8.94% in experiment [10]; 23% in experiment [11]; 1.66% in experiment [12]. Also, the inhibition is 1.76% in experiment [13]; 7.96% in [14]; 19.3% in experiment [15]; 3.04% in experiment [16]; 7.53% in experiment [17]; 4.32% in [18]. Besides, the inhibition in experiment [19] was 8.47%; in experiment [20], -1.2%.
